Measurements as given in PubChem BioAssay (EPA / NIEHS).
Several values for one entry are separate records, joined by “and”; a condition that tells them apart may be missing. Equal values may be shown once. Inconclusive results are not listed. Activity calls are given as the source filed them. How the source made its calls: active means hit-call score of the fitted dose curve at least 0.9, where 1 is the maximum; inconclusive means response in the unintended direction; inactive means score below 0.9.

Test: ACEA_ER_AUC_viability: ACEA Biosciences xCELLigence Real-Time Cell Analysis on Estrogen Receptor Agonism for Viability (AID 2283782);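 further: continuous compound exposure with impedance area under curve over 80 h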
Method: ACEA_ER is a cell-based, single-readout assay that uses T47D, a human breast cell line, with measurements taken at 80 hours after chemical dosing in a 96-well plate, although TO2 (mc0.srcf) used a 384-well plate. Differences in plate size can be ignored given data normalization.ACEA_ER_AUC_viability is one of two assay component(s) measured or calculated from the ACEA_ER assay. It is designed to make measurements of real-time cell-growth kinetics, a form of growth reporter, as detected with electrical impedance signals by Real-Time Cell Electrode Sensor (RT-CES) technology.Data from the assay component ACEA_ER_AUC_viability was analyzed in the positive analysis fitting direction relative to DMSO as the negative control and baseline of activity. Using a type of growth reporter, loss-of-signal activity can be used to understand changes in the viability. Furthermore, this assay endpoint can be referred to as a secondary readout, because this assay has produced multiple assay endpoints where this one serves a viability function. To generalize the intended target to other relatable targets, this assay endpoint is annotated to the cell cycle intended target family, where the subfamily is cytotoxicity.
The xCELLigence system Multi-E-Plate stations were used to measure the time-dependent response to chemicals. Each compound was tested in an eight-point, 1:4 serial dilution series starting at a maximum final concentration of 100 uM. A maximum starting concentration of 0.5% DMSO was present in the 100 uM chemical samples and was diluted along with the test article dilution series. The screen was performed in biological duplicate using two separate, 96-well, E-Plates 96 for each dilution series (n = 2). Positive controls (MG132 and E2) and a negative control (assay media) were tested in quadruplicate on each testing plate. Then, 0.5% and 0.125% DMSO were tested in duplicates in each plate to serve as solvent controls for the 2 highest concentrations of testing compounds: 100 uM and 25 uM. Reference compounds were tested with 8 concentrations with 1:5 serial dilutions. All screening was carried out by ACEA Biosciences, Inc. (San Diego, CA). T-47D cells purchased from ATCC were maintained in RPMI1640 media supplemented with 10% characterized fetal bovine serum (FBS). Before screening, T-47D cells were preconditioned in assay medium: phenol red-free RPMI1640 supplemented with 10% charcoal-stripped FBS. Cells were then detached and seeded in E-Plates 96 in assay medium. After overnight monitoring of growth once every hour, compounds were added to […] cells and remained in the medium until the end of the experiment. Cellular responses were then recorded once every 5 min for the first 5 h, and once every hour for an additional 100 h.

Structure (SMILES)	AC50	outcome
N#CSCSc1nc2ccccc2s1	10.9 µM (active)	
CCCCCCC(C)OC(=O)COc1nc(F)c(Cl)c(N)c1Cl (stereo unspecified)	14.3 µM (active)	
CSC(=O)c1cccc2nnsc12		inactive
CCCCC(CC)CN1C(=O)C2C3C=CC(C3)C2C1=O (stereo unspecified)	70.2 µM (active)	
CCCCCOC(=O)COc1cc(N2C(=O)C3=C(CCCC3)C2=O)c(F)cc1Cl		inactive
CN(C)C(=O)Nc1ccc(Cl)c(Cl)c1		inactive
CCOC(=O)COc1cc(-n2ncc(C(F)(F)F)c(C)c2=O)c(F)cc1Cl		inactive
CCCOC(=O)c1ccc(C(=O)OCCC)nc1		inactive
CCC(C)OC(=O)N1CCCCC1CCO (stereo unspecified)		inactive
C=CCOC(Cn1ccnc1)c1ccc(Cl)cc1Cl (stereo unspecified)	50 µM (active)	
S=C(S)NCCNC(=S)S.[Mn+2].[S-]C([S-])=NCCN=C([S-])[S-].[Zn+2]		inactive
c1ccc2[nH]c(-c3cscn3)nc2c1		inactive
CCCCC(CC)COC(=O)c1ccccc1C(=O)O (stereo unspecified)		inactive
CCOC(=O)NCCOc1ccc(Oc2ccccc2)cc1	95.3 µM (active)	
CCCCOCCOCCOCc1cc2c(cc1CCC)OCO2		inactive
O=C(O)c1ccccc1		inactive
Oc1ccc(C(c2ccc(O)cc2)C(Cl)(Cl)Cl)cc1	83.7 µM (active)	
COc1c(Cl)ccc(Cl)c1C(=O)O		inactive
Cc1nn(C)c(Oc2ccccc2)c1C=NOCc1ccc(C(=O)OC(C)(C)C)cc1		inactive
CCSC(=O)N(CC(C)C)CC(C)C		inactive
O=C(Nc1ccc([N+](=O)[O-])cc1Cl)c1cc(Cl)ccc1O	2.89 µM (active)	
COC(=O)c1ccc(I)cc1S(=O)(=O)NC(=O)Nc1nc(C)nc(OC)n1		inactive
O=C(O)C1(C(=O)Nc2ccc(Cl)cc2Cl)CC1		inactive
CC(C)CCCCCCc1ccc(O)cc1	20.2 µM (active) and 21.5 µM (active) and 20.6 µM (active)	
c1ccc(Nc2ccccc2)cc1		inactive
COC(=O)CSc1cc(N=c2sc(=O)n3n2CCCC3)c(F)cc1Cl		inactive
